Experimental data reported in PubChem BioAssay.
Calls of active or inactive are those of the source. Unless noted, the rule behind the calls is not given here.

Key:
[1] = resazurin metabolic signal in HepG2 cells – cell-based, resazurin fluorescence, 24 h, PK04 Diversity Set, profiling panel (AID 1172); conditions: HepG2 viability, higher = more signal; note: test concentration not given here
[2] = budding yeast growth changes without added modifier – OD600, strain BY4716, 24 h, basal condition, primary screen (AID 1173); conditions: S. cerevisiae BY4716 growth, OD600, 24 h; higher = more signal, called active from +8 up or from −8 down
[3] = viability profiling in MM1S myeloma cells – cell-based, resazurin fluorescence, basal, 24 h, PK04 Diversity Set, profiling panel (AID 1174); conditions: higher = more signal, called active from +8 up or from −8 down;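 note: MM1S multiple myeloma cell line; test concentration not given here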
[4] = molecular target: Dihydroorotate dehydrogenase (quinone), mitochondrial (Plasmodium falciparum (isolate 3D7)) (UniProt Q08210); assay: inhibition of P. falciparum DHODH – biochemical, C-terminal His tag, absorbance 600 nm, primary screen (AID 1175); conditions: PfDHODH enzyme, DCIP absorbance 600 nm; higher = more signal, called active from +8 up or from −8 down;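 note: recombinant parasite enzyme with a five histidine tag at its C terminus; test concentration not given here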
Dihydroorotate dehydrogenase (quinone), mitochondrial (Plasmodium falciparum (isolate 3D7)), sequence (Q08210 whole entry, looked up): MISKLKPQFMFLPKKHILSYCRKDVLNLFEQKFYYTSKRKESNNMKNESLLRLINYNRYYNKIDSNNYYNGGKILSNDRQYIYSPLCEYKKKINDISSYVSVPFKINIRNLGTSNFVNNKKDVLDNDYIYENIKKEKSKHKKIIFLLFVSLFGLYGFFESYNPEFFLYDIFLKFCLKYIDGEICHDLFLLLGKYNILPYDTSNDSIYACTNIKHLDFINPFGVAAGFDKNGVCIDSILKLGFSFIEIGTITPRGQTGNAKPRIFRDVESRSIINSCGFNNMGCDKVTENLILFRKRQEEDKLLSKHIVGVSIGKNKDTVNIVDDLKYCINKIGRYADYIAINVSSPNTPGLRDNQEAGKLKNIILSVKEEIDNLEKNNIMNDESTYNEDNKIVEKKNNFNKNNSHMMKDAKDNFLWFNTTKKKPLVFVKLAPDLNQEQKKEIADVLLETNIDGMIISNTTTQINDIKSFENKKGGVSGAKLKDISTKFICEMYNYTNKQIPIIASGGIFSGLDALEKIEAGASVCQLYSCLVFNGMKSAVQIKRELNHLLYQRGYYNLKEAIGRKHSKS

[5] = inhibition of PAO1 biofilm formation – strain PAO1, LB-PBS medium, absorbance 600 nm, primary screen (AID 1176); note: test concentration not given here; conditions: P. aeruginosa PAO1 growth/biofilm, A600, 12 h; higher = more signal
[6] = growth modulation of vineyard yeast isolate – strain RM11-1a, OD600, basal, 24 h, primary screen (AID 1177);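 note: cultures grown under basal conditions with no added stressor; test concentration not given here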; conditions: S. cerevisiae RM11-1a growth, OD600, 24 h; higher = more signal, called active from +8 up or from −8 down
[7] = growth of efflux-deficient E. coli DRC39 – strain DRC39, OD650, 24 h, E. coli filamentation inducers, primary screen (AID 1178);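 note: growth measured as culture turbidity by optical density at 650 nm; test concentration not given here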; conditions: E. coli DRC39 acrAB, higher = more signal, called active from +8 up or from −8 down
[8] = growth of efflux-deficient E. coli DRC39 – strain DRC39, OD650, 48 h, E. coli filamentation inducers, primary screen (AID 1179);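 note: screen aims at cell division blockers that make cells filament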; conditions: E. coli DRC39 delta-acrAB growth, higher = more signal, called active from +8 up or from −8 down
[9] = viability profiling in RPMI8226 myeloma cells – cell-based, resazurin fluorescence, basal, 24 h, PK04 Diversity Set, profiling panel (AID 1180); conditions: higher = more signal;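 note: RPMI8826 multiple myeloma cell line at 5000 cells per well; test concentration not given here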
[10] = molecular target: E3 ubiquitin-protein ligase XIAP (Homo sapiens) (UniProt P98170); assay: small molecules binding XIAP protein – biophysical, small-molecule microarray, fluorescence 635 nm, primary screen (AID 1181); conditions: higher = more signal;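 note: score merges 667 nm emission and signal to noise over triplicate slides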
E3 ubiquitin-protein ligase XIAP (Homo sapiens), sequence (P98170 whole entry, looked up): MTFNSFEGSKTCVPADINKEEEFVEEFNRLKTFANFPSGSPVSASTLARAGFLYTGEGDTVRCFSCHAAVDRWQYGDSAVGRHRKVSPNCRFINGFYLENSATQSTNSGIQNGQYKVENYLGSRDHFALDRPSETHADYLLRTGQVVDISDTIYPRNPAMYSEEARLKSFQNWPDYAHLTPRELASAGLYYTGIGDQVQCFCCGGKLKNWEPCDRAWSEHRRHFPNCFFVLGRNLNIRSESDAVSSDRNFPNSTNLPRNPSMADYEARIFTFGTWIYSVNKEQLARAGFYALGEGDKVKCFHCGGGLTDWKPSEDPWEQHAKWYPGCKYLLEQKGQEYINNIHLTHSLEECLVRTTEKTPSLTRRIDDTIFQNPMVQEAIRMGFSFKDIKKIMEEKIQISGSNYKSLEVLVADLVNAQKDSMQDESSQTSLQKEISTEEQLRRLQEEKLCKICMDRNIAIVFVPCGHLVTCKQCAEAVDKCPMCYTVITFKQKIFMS

Compound | z-score [1] | z-score [2] | z-score [3] | composite z-score [4] | z-score [5] | z-score [6] | z-score [7] | z-score [8] | z-score [9] | composite z-score [10]
[N-]=[N+]=NCc1ccccc1C[C@]1(C(=O)N2CCCCC2)N=C(c2ccc(OCCCO)cc2)O[C@H]1c1ccccc1CN=[N+]=[N-] | -0.182 | 1.06 (inactive) | -1.32 (inactive) | -0.266 (inactive) | 1.76 (inactive) | 0.736 (inactive) | 0.0687 (inactive) | -0.352 (inactive) | -2.22 | 0.377
O=C1O[C@H](c2ccccc2)[C@H](c2ccccc2)N2[C@H]1[C@@H](C(=O)NC[C@H](O)c1ccccc1)[C@]1(C(=O)Nc3ccc(C#CC4=CCCCC4)cc31)[C@H]2c1ccc(OCCO)cc1 | 0.0374 | 1.17 (inactive) | -2 (inactive) | -0.186 (inactive) | 2.05 (inactive) | 3.28 (inactive) | -0.227 (inactive) | 0.262 (inactive) | -3.18 | -0.316
CCCCCCc1nc(-c2cc(C)c(OC)c(C)c2)cc2c1[Si](C(C)C)(C(C)C)O[C@H]2c1ccccc1 | 0.0796 | 0.54 (inactive) | 0.0808 (inactive) | -0.292 (inactive) | -0.334 (inactive) | 0.315 (inactive) | 0.609 (inactive) | 0.228 (inactive) | 0.219 | -0.244
CCCC[C@H]1OB(O)C[C@H]2C1=C(COC)C[C@H]1C(=O)N(Cc3ccccc3)C(=O)[C@H]12 | 1.13 | -3.65 (inactive) | 0.518 (inactive) | 0.282 (inactive) |  | -1.67 (inactive) | 2.53 (inactive) | 0.942 (inactive) | 0.283 | -0.12
C=C(CCCC)/C(=C/C[C@@H](OC(=O)c1ccncc1)c1cccc(OCCO)c1)c1cc(C(=O)OC)ccc1OC | 1.02 | 0.199 (inactive) | -0.73 (inactive) | -0.757 (inactive) | 1.05 (inactive) | 0.0731 (inactive) | 1.81 (inactive) | 1.33 (inactive) | -0.647 | 0.137
O=C1OCCC/C=C\[C@H]2OC34C=CCN(CCN5CCOCC5)C(=O)[C@H]3N(CCCCCO)C(=O)[C@@H]4C12 (stereo partly specified) | -0.567 | -0.0575 (inactive) | -0.193 (inactive) | 0.286 (inactive) | -0.0432 (inactive) | -0.634 (inactive) | 0.157 (inactive) | 0.0435 (inactive) | 0.0501 | -0.124
COc1cc2c(cc1OC)CN(C(=O)[C@H]1[C@@H]3C(=O)O[C@@H](c4ccccc4)[C@@H](c4ccccc4)N3[C@@H](c3ccccc3OCCO)[C@]13C(=O)Nc1ccc(C#CC4(O)CCCCCC4)cc13)CC2 | 0.714 | 0.0302 (inactive) | -0.492 (inactive) | 0.682 (inactive) | 2.63 (inactive) | 2.15 (inactive) | 0.667 (inactive) | 1.61 (inactive) | 0.248 | -0.12
O=C/C=C/c1ccc(/C=C/c2ccccc2)cc1 | 0.555 | -16.4 (active) | 0.408 (inactive) | -1.43 (inactive) | 0.668 (inactive) | -1.01 (inactive) | 2.11 (inactive) | 1.56 (inactive) | -3.21 | -0.242
Cc1cc(C)c(C(O)C2C=CC3C(=O)N(C)C(=O)C3N2N2CCCCC2)c(C)c1 (stereo unspecified) | 0.0632 | 0.361 (inactive) | -1.09 (inactive) | -0.416 (inactive) | 0.875 (inactive) | -0.136 (inactive) | -0.894 (inactive) | -0.435 (inactive) | -1.02 | 0.305
Cc1ccc(N2C(=O)c3ccccc3[C@@H](C(=O)NCC(F)(F)F)[C@@H]2c2ccc(CO)cc2)nc1 | 0.129 | -0.789 (inactive) | 1.21 (inactive) | -0.417 (inactive) | 0.429 (inactive) | -0.872 (inactive) | 0.419 (inactive) | 0.127 (inactive) | 0.607 | -0.227
COc1cccc([C@@H]2[C@@H](C)CC[C@H]3C(=O)N(C)[C@@H](C(C)C)C(=O)N23)c1 | 0.989 | -1.32 (inactive) | 0.708 (inactive) | 0.295 (inactive) |  | 0.192 (inactive) | 0.847 (inactive) | 0.836 (inactive) | 1.67 | 0.258
C=CCNC(=O)[C@H]1[C@@H]2C(=O)O[C@@H](c3ccccc3)[C@@H](c3ccccc3)N2[C@@H](c2ccccc2OCCO)[C@]12C(=O)N(C(=O)OCCOC)c1ccc(C#CCNC(N)=O)cc12 | 0.834 | 0.338 (inactive) | 1.71 (inactive) | -1.11 (inactive) |  | 1.04 (inactive) | 0.845 (inactive) | 1.06 (inactive) | 1.72 | -0.23
COc1cccc([C@H]2N[C@H](C(=O)O)CC[C@@H]2C)c1 | -0.104 | -1.03 (inactive) | 0.975 (inactive) | -2.33 (inactive) |  | -0.393 (inactive) | -0.914 (inactive) | -0.83 (inactive) | 0.761 | 0.169
